Among all 2,400 compounds or so, about 820 (34%) were called active.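 How the source made its calls: active means inhibition of at least 50% at 20 µM in any single replicate; inactive means the rest.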 Only a sample is shown.
Each molecule was assayed on glucose-6-phosphate dehydrogenase-6-phosphogluconolactonase (PfGluPho), Plasmodium falciparum 3D7 (assay: PfG6PD inhibitors, hit retest, confirmation, biochemical, fluorescence intensity, single concentration (AID 504753;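 further: 0% = DMSO with substrate and 100% = DMSO lacking glucose-6-phosphate substrate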)). Conditions: recombinant PfGluPho, NADPH-diaphorase-resazurin fluorescence; at 20 µM; active compounds read high.

SMILES	inhibition
Cc1cc(C)c2c(c1)NP(=S)(c1ccccc1)N2 (stereo not given)	-21% (inactive)
COC(=O)N(c1ccc(OC)cc1)P1(=S)OCCC(C)O1 (stereo not given)	34.3% (inactive)
O=C(CSC1c2ccccc2-c2ccccc21)N/N=C/c1ccccc1	35.3% (inactive)
COc1cccc(-c2nc3ccc(N4CCN(C)CC4)cc3[nH]2)c1	13.5% (inactive)
O=C1NC(=O)N(c2ccccc2)C(=O)/C1=C/c1ccc([N+](=O)[O-])s1	64.4% (active)
